# Results from paper PMC5540273 (PLoS ONE, 2017).
# System: PIK3CD
# Conditions: concentration: 1 μM, replicates: in singlicate; n = 1
# 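Further: KINOMEscan kinase panel screen.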
row,Structure (SMILES),%Inh [%]
1,O=C(Nc1cccc(-c2nn3ccccc3c2-c2ccnc(Nc3cccc(C(F)(F)F)c3)n2)c1)c1c(F)cccc1F [GSK292658],0
2,Nc1n[nH]c2cnc(-c3ccccc3)cc12 [SB-642124],0
3,CN(c1ccc(NC(=O)Nc2cc(C(F)(F)F)ccc2F)cc1)c1ccnc(Nc2ccc(S(N)(=O)=O)cc2)n1 [GW809893],30
4,Clc1ccc(-c2nn3ncccc3c2-c2ccnc(Nc3ccc4c(c3)OCCO4)n2)cc1 [GW829116],0
5,Cn1cc(-c2[nH]c3cc(NC(=O)[C@H](N)C4CCCCC4)cc4c3c2C=NNC4=O)cn1,6

# System: PIK3CG
# Conditions: concentration: 1 μM, replicates: in singlicate; n = 1
row,Structure (SMILES),%Inh [%]
1,FC(F)(F)c1ccc(/C=C/c2cncnc2Nc2ccc3[nH]c(Cc4ccccc4)nc3c2)cc1 [GW709199],0
2,O=C(Nc1cccc(-c2nn3ccccc3c2-c2ccnc(Nc3cccc(F)c3)n2)c1)c1c(F)ccc(F)c1Cl [GSK357952],0
3,O=C(Nc1ccccc1F)NC1CCN(c2ccnc(Nc3ccc(F)cc3)n2)CC1 [GSK1379800],3
4,Cc1occc1-c1ncc(OC[C@@H](N)Cc2c[nH]c3ccccc23)cc1-c1ccc2[nH]nc(C)c2c1.O=C(O)C(F)(F)F [GSK682037],0
5,C[C@@H]1CC[C@@H](C(=O)Nc2ccccc2)CN1c1cc(-c2ccc3c(N)n[nH]c3c2)nc(N)n1 [GSK2286062],2
6,Cl.NC(=O)c1cccc(Nc2nccc(Nc3ccc(Oc4c(Cl)cccc4Cl)c(Cl)c3)n2)c1 [GW659009],0
7,Cc1ccc(C(=O)Nc2ccc(Nc3ccnc4cc(-c5nccs5)ccc34)cc2O)cc1.Cl [GW494702],0
8,CNC(=O)c1ccccc1Nc1nc(Nc2ccc(N3CCOCC3)cc2)ncc1Cl.Cl [GSK1576028],31
9,COc1cc(Nc2nccc(-c3c(-c4cccc(NC(=O)c5c(F)cccc5F)c4)nn4ccccc34)n2)cc(OC)c1OC [GSK323521],9
10,Nc1ncnc2c1nc(-c1ccccc1)n2-c1ccccc1 [SKF-97293],13
11,Fc1ccc(-c2ncn(C3CCNCC3)c2-c2ccnc(Oc3ccc(-c4ccccc4)cc3)n2)cc1 [SB-245391],39
12,Cl.Cl.NCC(NCc1ccc(-c2ccnc3[nH]ccc23)s1)c1ccccc1 (stereo not drawn) [GSK1321565],21
13,CC(=O)N1CCN(c2ccc(Nc3nccc(-c4sc(C(C)C)nc4-c4cccc(NS(=O)(=O)c5cccc(Cl)c5)c4)n3)cn2)CC1 [GSK1660437],0
14,COc1ccc(Nc2nccc(N3CCC(NC(=O)Nc4cccc(OC)c4)C3)n2)cc1 (stereo not drawn) [GSK1379742],0
15,Cl.Cl.NCC(NC(=O)c1cc(-c2ccccc2)c(-c2ccnc3[nH]ccc23)s1)c1ccccc1 (stereo not drawn) [GSK1321561],4
16,O=C(Nc1n[nH]c2cc(-c3ccoc3)ccc12)C1CC1 [SB-738481],12
17,Cl.c1ccc(-c2ccc3c(Nc4ccc5[nH]ccc5c4)ccnc3c2)nc1 [GW440138],0
18,COc1cc(Nc2nccc(-c3c(-c4cccc(NC(=O)c5c(F)cccc5F)c4)nn4ncccc34)n2)cc(OC)c1OC [GSK327238],6
19,CCCCc1nn2ncccc2c1-c1ccnc(Nc2ccc(N3CCN(C)CC3)cc2)n1 [GW684941],0

row,Structure (SMILES),%Inh [%]
1,Nc1ncc(-c2ccc3nccc(-c4ccncc4)c3c2)cc1S(=O)(=O)N1CCOCC1 [GSK1627798],99.5
2,Cc1ccc(S(=O)(=O)Nc2ccc(Nc3nccc(Nc4cccc5[nH]ncc45)n3)cc2)cc1 [GSK581271],5
3,COc1ccc(Nc2nccc(NCCNC(=O)c3cc4ccccc4s3)n2)cc1 [GSK1379896],0
4,NCCCC(NC(=O)c1cc(Br)c(-c2ccnc3[nH]ccc23)s1)c1ccccc1.O=C(O)C(F)(F)F.O=C(O)C(F)(F)F (stereo not drawn) [GSK1287544],0
5,CC(C)c1nc(-c2cccc(NS(=O)(=O)c3c(F)cccc3F)c2F)c(-c2ccnc(Nc3ccc(N4CCOCC4)nc3)n2)s1 [GSK2008607],0
6,O=C(NC1CCN(c2ccnc(Nc3ccc(F)cc3)n2)C1)c1cc2ccccc2s1 (stereo not drawn) [GSK1379716],0
7,Nc1ncc(-c2cccnc2)c2scc(-c3ccc4c(c3)CCN4C(=O)Cc3ccccc3)c12 [GSK683281],0
8,CC(C)(C)c1ccc2nccc(Nc3cccc(O)c3)c2c1 [GW856795],33
9,COc1cccc(C2=C(Nc3ccc(Cl)c(C(=O)O)c3)C(=O)NC2=O)c1 [SB-390769],0
10,Cc1ccc(F)c(C(=O)Nc2cccc(-c3nn4ccccc4c3-c3ccnc(Nc4cccc(F)c4)n3)c2)c1F [GSK361061],0
11,O=C(Nc1n[nH]c2nc(-c3ccc(O)cc3)ccc12)C1CC1 [SB-710363],2
12,c1ccc(-c2n[nH]cc2Nc2ccnc3ccccc23)nc1 [GW694077],14
13,CCn1c(-c2nonc2N)nc2c(C#CC(C)(C)O)ncc(OCCCCN)c21.O=C(O)C(F)(F)F.O=C(O)C(F)(F)F [GSK507274],0
14,O=C(Nc1cccc(-c2nn3ccccc3c2-c2ccnc(Nc3cccc(C(F)(F)F)c3)n2)c1)c1c(F)cccc1F [GSK292658],0
15,Nc1n[nH]c2cnc(-c3ccccc3)cc12 [SB-642124],0
16,CN(c1ccc(NC(=O)Nc2cc(C(F)(F)F)ccc2F)cc1)c1ccnc(Nc2ccc(S(N)(=O)=O)cc2)n1 [GW809893],31
17,Clc1ccc(-c2nn3ncccc3c2-c2ccnc(Nc3ccc4c(c3)OCCO4)n2)cc1 [GW829116],0
18,Cn1cc(-c2[nH]c3cc(NC(=O)[C@H](N)C4CCCCC4)cc4c3c2C=NNC4=O)cn1,0
